Results reported in PubChem BioAssay (Tox21).
Results filed as inconclusive are left out. A call without a number means that no potency is given here. A structure can be active in one record and inactive in another. Active and inactive are the calls of the source. Unless noted, calls follow the shape of the dose curve; as a rule, active = well fitted curve in the direction sought with a large enough effect in the repeat runs; inconclusive = weak or mixed curves; inactive = no such curve, though single readings can be large; an effect the other way counts as inactive or inconclusive.

Columns and labels:
[1] = qHTS assay to identify small molecule antagonists of the glucocorticoid receptor (GR) signaling pathway - cell viability counter screen (AID 720693); also: nearly all actives have a fitted effect of over 55% in size; also: potency is read from the fitted curve at half-maximal effect
[2] = qHTS assay for identifying genotoxic compounds that show differential cytotoxicity against isogenic chicken DT40 cell lines with known DNA damage response pathways - wild type cell line (AID 743012); also: nearly all actives have a fitted effect of over 60% in size; also: potency is read from the fitted curve at half-maximal effect
In short: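 300 wt DT40 cells/well; cpd (DMSO) pintool-transferred after ~0.5 h at 37 C/5% CO2; 40 h incubation; CellTiter-Glo added, 30 min RT; luminescence read.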

[3] = qHTS assay for identifying genotoxic compounds that show differential cytotoxicity against isogenic chicken DT40 cell lines with known DNA damage response pathways - Rev3 mutant cell line (AID 743014); also: nearly all actives have a fitted effect of over 55% in size; also: potency is read from the fitted curve at half-maximal effect
[4] = qHTS assay for identifying genotoxic compounds that show differential cytotoxicity against isogenic chicken DT40 cell lines with known DNA damage response pathways - Rad54/Ku70 mutant cell line (AID 743015); also: nearly all actives have a fitted effect of over 60% in size; also: potency is read from the fitted curve at half-maximal effect
[5] = qHTS assay to identify small molecule antagonists of the androgen receptor (AR) signaling pathway - cell viability counter screen (AID 743033; also: nearly all actives have a fitted effect of over 45% in size)
[6] = target: Androgen receptor (Homo sapiens) (UniProt P10275); assay: qHTS assay to identify small molecule antagonists of the androgen receptor (AR) signaling pathway (AID 743035; active = well fitted inhibition curve with a large enough effect in the signal ratio in the repeat runs, not every such curve was filed as active; the % refers to the signal ratio)
Androgen receptor (Homo sapiens), sequence (P10275 whole entry, looked up): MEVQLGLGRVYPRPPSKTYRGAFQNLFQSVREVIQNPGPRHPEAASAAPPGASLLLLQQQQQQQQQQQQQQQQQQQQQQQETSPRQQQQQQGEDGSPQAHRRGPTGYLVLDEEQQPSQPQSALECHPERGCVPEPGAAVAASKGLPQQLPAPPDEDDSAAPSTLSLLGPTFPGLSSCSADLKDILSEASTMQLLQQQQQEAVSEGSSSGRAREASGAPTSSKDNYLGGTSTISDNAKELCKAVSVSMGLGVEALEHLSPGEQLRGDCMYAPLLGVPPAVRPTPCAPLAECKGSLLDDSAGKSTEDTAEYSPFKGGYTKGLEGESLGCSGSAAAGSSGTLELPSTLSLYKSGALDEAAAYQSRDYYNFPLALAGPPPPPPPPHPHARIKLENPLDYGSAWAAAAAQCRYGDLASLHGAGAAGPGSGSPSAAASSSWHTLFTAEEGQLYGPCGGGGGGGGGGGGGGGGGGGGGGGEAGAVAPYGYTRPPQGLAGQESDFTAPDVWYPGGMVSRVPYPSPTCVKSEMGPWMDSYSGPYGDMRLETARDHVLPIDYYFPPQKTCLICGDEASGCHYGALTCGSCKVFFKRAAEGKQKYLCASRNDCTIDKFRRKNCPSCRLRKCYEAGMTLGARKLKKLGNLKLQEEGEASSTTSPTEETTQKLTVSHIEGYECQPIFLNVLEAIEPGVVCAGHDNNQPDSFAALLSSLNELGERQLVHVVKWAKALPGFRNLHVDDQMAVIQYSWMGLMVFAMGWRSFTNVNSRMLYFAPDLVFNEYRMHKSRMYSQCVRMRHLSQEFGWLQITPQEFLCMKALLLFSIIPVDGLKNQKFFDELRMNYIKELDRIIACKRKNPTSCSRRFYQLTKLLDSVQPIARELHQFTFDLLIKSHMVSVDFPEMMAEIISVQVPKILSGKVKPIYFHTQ
In short: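 In this cell-based reporter screen, compounds were tested in concentration series against R1881-activated HEK293 cells expressing beta-lactamase under UAS control; after 16 h at 37C, FRET substrate was added and fluorescence read 2 h later.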

[7] = target: Androgen receptor (Homo sapiens) (UniProt P10275); assay: qHTS assay to identify small molecule agonists of the androgen receptor (AR) signaling pathway using the MDA cell line (AID 743040; also: nearly all actives have a fitted effect of over 20% in size)
In short: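 Stable MMTV-luciferase reporter in MDA-kb2 cells; note the promoter carries GR as well as AR response elements. 16 h compound treatment, 37C, 0% CO2; ONE-Glo luminescence endpoint.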

[8] = qHTS assay to identify small molecule antagonists of the androgen receptor (AR) signaling pathway using the MDA cell line - cell viability counter screen (AID 743041; also: nearly all actives have a fitted effect of over 45% in size)
In short: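 Using the breast carcinoma line MDA-kb2 AR-luc, test chemicals were co-incubated with R1881 for 16 h; CellTiter-Fluor reagent, added at 15.5 h, provided a fluorescence measure of live cells.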

[9] = target: Androgen receptor (Homo sapiens) (UniProt P10275); assay: qHTS assay to identify small molecule antagonists of the androgen receptor (AR) signaling pathway using the MDA cell line (AID 743042; also: nearly all actives have a fitted effect of over 55% in size)
In short: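 Antagonist mode: compounds plus R1881 agonist added to MDA-kb2 AR-luc cells, incubated 16 h at 37C. Luciferase reporter luminescence quantified, with multiplexed CellTiter-Fluor readout for cell viability.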

Row | SMILES | Potency [1] | Potency [2] | Potency [3] | Potency [4] | Potency [5] | Potency [6] | Potency [7] | Potency [8] | Potency [9]
1 | CCOC(=O)CCC(=O)O[C@H]1[C@H](O[C@@H]2[C@@H](C)[C@H](O[C@H]3C[C@@](C)(OC)[C@@H](O)[C@H](C)O3)[C@@H](C)C(=O)O[C@H](CC)[C@@](C)(O)[C@H](O)[C@@H](C)C(=O)[C@H](C)C[C@@]2(C)O)O[C@H](C)C[C@@H]1N(C)C | inactive | inactive | inactive | inactive | inactive | inactive | inactive | inactive | inactive
2 | Cc1ncc(C[n+]2csc(CCOP(=O)(O)OP(=O)(O)O)c2C)c(N)n1 | inactive | inactive | inactive | inactive | inactive | inactive | inactive | inactive | inactive
3 | CC(CN(C)C)CN1c2ccccc2S(=O)(=O)c2ccccc21 (stereo unspecified) | inactive | inactive | inactive | inactive | inactive | inactive | inactive | inactive | inactive
4 | COCC1=C(C(=O)OC(C)OC(=O)OC(C)C)N2C(=O)[C@@H](NC(=O)/C(=N\OC)c3csc(N)n3)[C@H]2SC1 (stereo partly specified) | inactive | 1.68 µM (active) and inactive | 2.37 µM (active) and inactive | 1.06 µM (active) and inactive | inactive | – | – | inactive | –
5 | CN1CCN(C(c2ccccc2)c2ccc(Cl)cc2)CC1 (stereo unspecified) | inactive | 9.02 µM (active) | 10.1 µM (active) | 11.4 µM (active) | inactive | – | – | inactive | –
6 | C[C@@H](O)[C@H]1C(=O)N2C(C(=O)[O-])=C(SC3Cn4cnc[n+]4C3)[C@H](C)[C@H]12 (stereo partly specified) | inactive | inactive | inactive | inactive | inactive | – | – | inactive | –
7 | COc1ccc2cc([C@H](C)CO)ccc2c1 | inactive | inactive | inactive | inactive | inactive | – | – | inactive | –
8 | COc1cc(S(C)=O)ccc1-c1nc2ncccc2[nH]1 (stereo unspecified) | inactive | inactive | inactive | inactive | inactive | – | – | inactive | –
9 | CN(C(=O)CO)c1c(I)c(C(=O)NCC(O)CO)c(I)c(C(=O)NCC(O)CO)c1I (stereo unspecified) | inactive | inactive | inactive | inactive | inactive | – | – | inactive | –
10 | CCCCC(=O)OCC(=O)[C@]1(O)Cc2c(O)c3c(c(O)c2[C@@H](O[C@H]2C[C@H](NC(=O)C(F)(F)F)[C@H](O)[C@H](C)O2)C1)C(=O)c1c(OC)cccc1C3=O | inactive | 1.5 µM (active) | 1.88 µM (active) | 0.211 µM (active) | inactive | – | – | inactive | –
11 | O=P(O)(O)C(Sc1ccc(Cl)cc1)P(=O)(O)O | inactive | inactive | inactive | inactive | inactive | – | – | inactive | –
12 | CCCCCCCCCCCCCCCC(=O)OCCC1CCN(CCCN2c3ccccc3Sc3ccc(S(=O)(=O)N(C)C)cc32)CC1 | inactive | inactive | inactive | inactive | inactive | – | – | inactive | –
13 | CCOC(=O)C1=C(COCCN)NC(C)=C(C(=O)OC)C1c1ccccc1Cl (stereo unspecified) | inactive | 7.5 µM (active) | 13.3 µM (active) | 13.3 µM (active) | inactive | – | – | inactive | –
14 | O=P(O)(O)C(O)(Cc1cnc2ccccn12)P(=O)(O)O | inactive | inactive | inactive | inactive | inactive | – | – | inactive | –
15 | CO[C@H]1C[C@H](O[C@H]2[C@H](C)O[C@@H](O[C@@H]3/C(C)=C/C[C@@H]4C[C@@H](C[C@]5(C=C[C@H](C)[C@@H](C6CCCCC6)O5)O4)OC(=O)[C@@H]4C=C(C)[C@@H](O)[C@H]5OC/C(=C\C=C\[C@@H]3C)[C@]54O)C[C@@H]2OC)O[C@@H](C)[C@@H]1O | 7.56 µM (active) | 5.31 µM (active) | 6.68 µM (active) | 5.96 µM (active) | inactive | – | – | inactive | –
16 | CC(CC(c1ccccc1)c1ccccc1)NC(C)(C)C (stereo unspecified) | inactive | 10.6 µM (active) | 23.7 µM (active) | 29.8 µM (active) | inactive | – | – | inactive | –
17 | N[C@H](CCC(=O)O)C(=O)O | inactive | inactive | inactive | inactive | inactive | – | – | inactive | –
18 | C/C(=C(\CCOC(=O)c1ccccc1)SS/C(CCOC(=O)c1ccccc1)=C(/C)N(C=O)Cc1cnc(C)nc1N)N(C=O)Cc1cnc(C)nc1N | inactive | 10.6 µM (active) | 23.7 µM (active) | 26.6 µM (active) | inactive | – | – | inactive | –
19 | CCCC1C(=O)N2C(N(C)C)=Nc3ccc(C)cc3N2C1=O (stereo unspecified) | inactive | inactive | inactive | inactive | inactive | – | – | inactive | –
20 | CCCC(=O)Nc1c(I)cc(I)c(CC(CC)C(=O)O)c1I (stereo unspecified) | inactive | inactive | inactive | inactive | inactive | – | – | inactive | –
21 | O=S(O)CNc1ccc(S(=O)(=O)c2ccc(NCS(=O)O)cc2)cc1 | inactive | inactive | inactive | inactive | inactive | – | – | inactive | –
22 | COc1ccc(/C=C/C(=O)OCCC(C)C)cc1 | inactive | inactive | inactive | inactive | inactive | – | – | inactive | –
